Test results from PubChem BioAssay AID1220 (Sanford-Burnham Center for Chemical Genomics, 2008).
In all, about 190,000 compounds went through this assay and about 1,300 (0.68%) were called active. Cut-off read from the data, not from the text of the source: active = inhibition above about 50%; inactive = the rest. The full list was thinned out, with actives kept by preference.

Molecular target: Mannose-6-phosphate isomerase (Homo sapiens) (UniProt P34949)
Test: human PMI inhibitors, high substrate, primary screen, biochemical, fluorescence intensity, high mannose 6-phosphate (AID 1220)
Conditions: recombinant PMI enzyme, coupled fluorescence intensity; at 20 µM; active compounds read high

Sequence of Mannose-6-phosphate isomerase (Homo sapiens) (P34949 whole entry, looked up): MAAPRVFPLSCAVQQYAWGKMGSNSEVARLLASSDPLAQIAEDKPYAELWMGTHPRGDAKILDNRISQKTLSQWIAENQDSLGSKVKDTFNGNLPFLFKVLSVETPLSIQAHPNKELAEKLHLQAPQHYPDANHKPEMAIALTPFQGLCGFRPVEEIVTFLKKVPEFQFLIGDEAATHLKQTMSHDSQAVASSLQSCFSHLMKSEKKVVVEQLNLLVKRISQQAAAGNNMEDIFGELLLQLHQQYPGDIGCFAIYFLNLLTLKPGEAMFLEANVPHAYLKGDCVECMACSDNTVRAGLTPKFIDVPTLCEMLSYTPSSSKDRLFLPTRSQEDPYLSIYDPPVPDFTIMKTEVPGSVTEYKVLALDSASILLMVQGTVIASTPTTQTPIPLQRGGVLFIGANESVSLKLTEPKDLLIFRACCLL

SMILES	inhibition
CCOc1cc(NC(=S)Nc2cccc(OC)c2)c(OCC)cc1NC(=O)c1ccc(C)cc1	55.1% (active)
CCC(=O)Nc1cccc(C(=O)/C=C/c2ccc(F)cc2)c1	9.5% (inactive)
CCOC(=O)Cc1c(C)c2c(O)cc(O)cc2oc1=O	33.5% (inactive)
N#CC1=C(N)OC2=C(C(=O)CC(c3ccccc3)C2)C1c1ccoc1 (centres undefined)	-1.4% (inactive)
CN(C)c1ccc(/C=C/C=N/Nc2nc(N3CCOCC3)nc(N3CCOCC3)n2)cc1	8.9% (inactive)
CC1=CC(=O)C=C(C)C1=NOC(=O)c1cccc([N+](=O)[O-])c1	-3% (inactive)
CCOC(=O)C1CCN(C(=O)CSc2nccc(C)n2)CC1	-8.5% (inactive)
COc1ccc(/C=N/NS(C)(=O)=O)c(OC)c1	8.2% (inactive)
NS(=O)(=O)c1ccc(CCNC(=O)c2ccc(S(=O)(=O)N3CCCCC3)cc2)cc1	-2.8% (inactive)
CCOC(=O)N1CCN(Cc2ccccn2)CC1	-7.5% (inactive)
O=C(OCC(=O)N1CCCC1)c1ccccc1OCc1ccccc1	4.1% (inactive)
COc1ccccc1N1CCN(C(=S)Nc2ccc3nc(N4CCOCC4)cc(C)c3c2)CC1	62.5% (active)
O=C(NC1Cc2ccccc2C1)c1cc(COc2ccc(F)cc2Cl)on1	-6.1% (inactive)
CCOc1ccc(-c2csc(N)c2C(=O)OC)cc1	19.4% (inactive)
Cc1ccc2cccc(NC(=O)C(F)(F)F)c2n1	9.3% (inactive)
CCC(=O)Nc1cc(Cl)ccc1C(=O)O	-13.8% (inactive)
CCCn1c(C)cc(/C=C(\C#N)C(=O)OCC(=O)NC(=O)NC(C)(C)C)c1C	-3.7% (inactive)
Cn1cc(S(=O)(=O)CC(=O)Nc2ccc3c(c2)OCCO3)c2ccccc21	50.9% (active)
CCc1nc2ccc(C(=O)Nc3ccc(NC(C)=O)cc3)cc2nc1CC	7.1% (inactive)
Cc1csc(NC(=O)C2C3C=CC(O3)C2C(=O)O)n1 (centres undefined)	5% (inactive)
COc1ccc(CC(=O)NC(=S)Nc2ccc(S(N)(=O)=O)cc2)cc1	-5.8% (inactive)
Cc1nc2ccccn2c1C(=O)NN=C1CCCC1	-5% (inactive)
Cc1nc2ccc(NC(=O)/C=C/C(=O)O)cc2nc1C	42.9% (inactive)
CC(=O)N1c2ccccc2C2(O)N=C(C)SC12 (centres undefined)	52.8% (active)

SMILES	inhibition
Cc1ccc(OCC(=O)NCc2ccco2)c([N+](=O)[O-])n1	1.9% (inactive)
CSCCC(NS(=O)(=O)/C=C/c1ccccc1)C(=O)O (centres undefined)	-6.2% (inactive)
COc1cc(C2C(C#N)=C(N)OC3=C2C(=O)CCC3)c([N+](=O)[O-])cc1OC (centres undefined)	52% (active)
CCCOc1ccc(S(=O)(=O)n2cc(Br)c(=O)[nH]c2=O)cc1	-4.8% (inactive)
O=C(C[n+]1ccccc1)N/N=C/c1cccs1	-14% (inactive)
CC(NC(=O)C1CCCN1C(=O)OCc1ccccc1)c1ccccc1 (centres undefined)	-0.5% (inactive)
COc1ccc(N(C)S(=O)(=O)c2cccc(C(=O)NCC3CCCO3)c2)cc1 (centres undefined)	-3.8% (inactive)
O=C(NC1CCCc2ccccc21)c1ccc2c(c1)OCO2 (centres undefined)	8.7% (inactive)
COc1ccc(Cn2c(SCc3ccc(C)cc3)nc3cc(OC)c(OC)cc3c2=N)cc1Cl	1.9% (inactive)
Oc1ccc(Br)cc1C=Nc1ccc2[nH]ncc2c1	55.4% (active)
Cc1ccc(Cc2cnc(NC(=O)/C(C#N)=C/c3ccc(-c4ccccc4[N+](=O)[O-])o3)s2)cc1	30.3% (inactive)
Oc1ccc(/C=N/NC(=S)Nc2cccnc2)cc1O	6.3% (inactive)
CC(=O)N(C)c1ccc(NC(=S)Nc2cccc3ccccc23)cc1	55.1% (active)
COc1cccc(C(=O)Nc2ccc(S(=O)(=O)Nc3onc(C)c3C)cc2)c1	-1.9% (inactive)
NC(=O)C1=C[C@H](c2ccc(C(F)(F)F)cc2)C[C@H](OCc2ccc(CO)cc2)O1	43.9% (inactive)
O=[N+]([O-])c1ccc(COc2cccc(CNc3ccc(F)cc3)c2)cc1	-3.6% (inactive)
CC(=O)Nc1ccc(NC(=O)c2cccc3c2-c2ccccc2C3=O)cc1	-2.8% (inactive)
Oc1ccc(NCc2ccccc2OCc2ccccc2F)cc1	25% (inactive)
NC(=O)Cc1c[nH]c2cccc(O)c12	44.8% (inactive)
CN1CCN(Cc2cc(Cl)c3cccnc3c2OC(=O)c2cccs2)CC1	50.4% (active)
O=C(O)c1cc(Cl)c(Cl)cc1C(=O)Nc1cccc2cccnc12	46% (inactive)
CC1=Nc2ncnn2C(c2ccccc2)/C1=N\O (centres undefined)	-9.4% (inactive)
Cc1ccc(CN(CC(=O)N/N=C/c2ccco2)S(=O)(=O)c2ccc(C)cc2)cc1	4.9% (inactive)
Cc1cc(C)nc(SCc2ccc(C(=O)N/N=C/c3cccc(O)c3O)cc2)n1	55% (active)

SMILES	inhibition
Cc1ccc(C(=O)NNC(=O)C2CCN(c3nc(C)cc(C)n3)CC2)cc1	-8.6% (inactive)
COc1cccc(C2NC(=O)c3ccccc3O2)c1OCc1ccccc1F (centres undefined)	19% (inactive)
COC1=C(Nc2ccccc2)C(=O)c2ccccc2C1=O	4.1% (inactive)
COc1ccc2c(c1)CC/C(=C\c1ccc(OC)c(Cn3cccn3)c1)C2=O	21.7% (inactive)
CCOc1cc(N2CCOCC2)c(OCC)cc1NC(=O)CN1CCCC1	20.8% (inactive)
COc1ccc(CC(=O)Nc2ccccc2C(=O)N2CCOCC2)cc1	5.3% (inactive)
Cc1ccc(-n2nc(C(=O)O)c3ccccc3c2=O)cc1C	-1.7% (inactive)
Cc1ccc(N(CC(=O)Nc2ccc(F)c(Cl)c2)S(=O)(=O)c2c(C)noc2C)cc1	11.9% (inactive)
CCn1c2ccccc2c2cc(NC(=S)N3CCOCC3)ccc21	3% (inactive)
CCN(Cc1ccccc1)C(=O)Cn1cc2c(n1)CCCC2	10.5% (inactive)
Clc1nssc1=Nc1ccccc1	36.5% (inactive)
Nc1nc(SCC(=O)NCCOCCO)nc2sc3c(c12)CCCC3	2.8% (inactive)
CC(C)N1CCN(Cc2ccoc2)CC1CCO (centres undefined)	-6.7% (inactive)
CCOC(=O)CSc1[nH]c2cc(OC)ccc2c1[N+](=O)[O-]	9.3% (inactive)
N#C/C(=C\c1ccc(O)c([N+](=O)[O-])c1)c1nc2ccccc2s1	0.6% (inactive)
CCS(=O)(=O)c1c(S(=O)(=O)CC)c2ccccn2c1C(N)=O	-1% (inactive)
Cc1ccc(SCCC(=O)NCCSCc2ccccc2C)cc1	8.3% (inactive)
CC(Oc1ccccc1F)C(=O)NNC(=O)c1cc2ccccc2o1 (centres undefined)	2.5% (inactive)
CN(C)N1C(N)=C(C#N)C(c2cccnc2)C2=C1CC(C)(C)CC2=O (centres undefined)	8.6% (inactive)
COc1ccc(-c2cccc(C(=O)NCC(=O)O)c2)cc1	2.2% (inactive)
CC(C)OCCCNc1ncc2c(n1)CC(c1ccccc1)CC2=O (centres undefined)	53.2% (active)
Cc1ccc2cc(C=O)c(Cl)nc2c1	39.8% (inactive)
CCc1nnc(NC(=O)CSc2nnc(COc3ccc(C)cc3)n2-c2ccccc2)s1	8% (inactive)
COc1ccccc1NC(=O)c1cnc2c(-c3ccccc3)c(C)nn2c1C	8.9% (inactive)

SMILES	inhibition
Cc1[nH][nH]c(=O)c1C(c1c(C)[nH][nH]c1=O)c1cn(C)c2ccccc12	54.8% (active)
O=C(N/C(=C\c1ccco1)C(=O)N1CCCC1)c1cccs1	8.5% (inactive)
Cn1c(NC(=O)C2CCCO2)cc(=O)n(C)c1=O (centres undefined)	42.3% (inactive)
CC(C)(C)C(=O)Nc1nnc(CC(=O)NCc2ccccc2)s1	13.1% (inactive)
COc1ccc(CN2CCN(S(=O)(=O)c3ccc(NC(C)=O)cc3)CC2)cc1OC	-2.1% (inactive)
CCN1CCN(C(=O)Nc2ccc(OC)cc2OC)CC1	34.3% (inactive)
COc1ccc(/C(=C/Nc2cccc(Br)c2)C(C)=O)cc1OC	4.4% (inactive)
CC(C)COc1ccc(S(=O)(=O)n2cc(F)c(=O)[nH]c2=O)cc1	50.5% (active)
COc1cnc(-c2ccccn2)nc1Sc1cccc(Cl)c1	2.4% (inactive)
CN(c1ccc(OCC(=O)OCC(=O)NC2CCCC2)cc1)S(=O)(=O)c1ccc2ccccc2c1	23.5% (inactive)
Cc1c(NC(=O)CN2CCN(c3ccc(O)cc3)CC2)c(=O)n(-c2ccccc2)n1C	53% (active)
Cc1cc(NC(=O)CCCC(=O)NCc2cccs2)no1	3.8% (inactive)
O=C(CCc1c[nH]c2ccccc12)NCc1ccco1	-5.8% (inactive)
COc1ccc(/C=N/NC(=O)c2cc(C)n(-c3ccccc3)c2C)cc1OC	9.5% (inactive)
O=C1CN(CC(=O)N2CCCCC2)c2ccccc2O1	51.6% (active)
CN1C(=O)NC(NC(=O)c2ccncc2)(C(F)(F)F)C1=O (centres undefined)	4.6% (inactive)
CCN=c1sc(C(=O)OC)cc(=O)n1CC	3.7% (inactive)
O=C(NCc1ccccc1)C1=C[C@@H](c2csc3ccccc23)C[C@@H](OCCCCO)O1	53.8% (active)
O=C(Oc1cccc2c(OC(=O)N3CCCC3)cccc12)N1CCCC1	57.3% (active)
CCOC(=O)c1c(N/N=C/c2ccncc2)n[nH]c1C	-0.3% (inactive)
O=C(NCc1ccccc1)C1=C[C@H](c2csc3ccccc23)C[C@H](OCCCCO)O1	53.9% (active)
Cc1ccc(C)c(N=Cc2ccc(-c3ccc([N+](=O)[O-])cc3)o2)c1	10.6% (inactive)
